Several values for one entry are separate records, joined by “and”; a condition that tells them apart may be missing. Equal entries are not always repeated. Inconclusive results are not listed. Activity calls are given as the source filed them. Unless noted, the call rests on the fitted dose curve.
How the values were obtained:
[1] = Nuclear factor erythroid 2-related factor 2/antioxidant responsive element (Nrf2/ARE) small molecule agonists: luciferase reporter gene qHTS assay in human keratinocytes (AID 1919969); further: nearly all actives have a fitted effect of over 35% in size; further: potency means the concentration at half of the fitted maximal effect
[2] = biological target: Gonadotropin-releasing hormone receptor (Homo sapiens) (UniProt P30968); test: Human gonadotropin-releasing hormone receptor (GnRHR) small molecule agonists, calcium flux assay in GnRHR-HEK293 cells (AID 1920063); further: nearly all actives have a fitted effect of over 35% in size; further: potency means the concentration at half of the fitted maximal effect
Sequence of Gonadotropin-releasing hormone receptor (Homo sapiens) (P30968 whole entry, looked up): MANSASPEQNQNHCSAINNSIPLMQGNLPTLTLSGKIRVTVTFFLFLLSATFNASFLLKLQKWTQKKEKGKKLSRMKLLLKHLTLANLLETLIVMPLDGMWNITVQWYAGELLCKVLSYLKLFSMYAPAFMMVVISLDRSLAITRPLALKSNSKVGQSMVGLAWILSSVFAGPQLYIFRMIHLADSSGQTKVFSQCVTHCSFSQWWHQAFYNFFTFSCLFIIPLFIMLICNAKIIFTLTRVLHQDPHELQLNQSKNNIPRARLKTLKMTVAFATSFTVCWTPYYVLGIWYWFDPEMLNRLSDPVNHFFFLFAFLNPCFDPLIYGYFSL
In short: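 Intracellular calcium rise is the read-out: engineered human GnRHR HEK293 cells, dye-loaded, are exposed to DMSO-dissolved compounds and fluorescence at Ex/Em 480/540 is tracked for 3 min.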

[3] = biological target: KiSS-1 receptor (Homo sapiens) (UniProt Q969F8); test: Human kisspeptin (KISS1R) small molecule agonists, calcium flux assay in KISS1R-HEK293 cells (AID 1920064; active means well fitted activation curve with a large enough effect in the repeat runs)
Sequence of KiSS-1 receptor (Homo sapiens) (Q969F8 whole entry, looked up): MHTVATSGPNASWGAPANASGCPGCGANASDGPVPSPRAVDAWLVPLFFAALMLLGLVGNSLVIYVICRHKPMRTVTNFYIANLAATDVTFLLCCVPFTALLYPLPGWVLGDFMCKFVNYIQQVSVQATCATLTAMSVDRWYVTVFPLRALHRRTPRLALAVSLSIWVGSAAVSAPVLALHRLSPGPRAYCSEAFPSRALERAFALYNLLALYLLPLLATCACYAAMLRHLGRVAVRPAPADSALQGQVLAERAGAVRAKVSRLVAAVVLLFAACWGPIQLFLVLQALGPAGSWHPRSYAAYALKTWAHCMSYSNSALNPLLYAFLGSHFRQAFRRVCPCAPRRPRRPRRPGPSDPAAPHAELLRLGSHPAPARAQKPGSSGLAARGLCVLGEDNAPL
In short: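 Concentration-response testing used 15 concentrations in triplicate on human KISS1R-expressing HEK293 cells. Calcium-dependent fluorescence (Ex/Em 480/540) was followed kinetically for 3 min after compound transfer.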

[4] = G protein-coupled receptor (GPCR) small molecule agonists, calcium flux assay: HEK293 wild type cell line counter screen (AID 1920065)
In short: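 Fluorescence intensity signals activation. After overnight (18 h) culture and a 1 h calcium dye load at 37 C, compounds are added by pin tool and the plate read at 480/540 nm for 3 min in 1 s steps.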

[5] = p53 small molecule agonists, cell-based qHTS assay with human liver microsomes (AID 1963577);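 further: p53 response element beta-lactamase reporter cells with liver microsomes plus NADPH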
In short: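 Reporter activation was measured by LiveBLAzer fluorescence intensity in p53RE-bla cells, which had been exposed to compounds for 16 h at 37 C alongside 0.5 mg/mL human liver microsomes and 0.5 mg/mL NADPH (final concentrations).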

[6] = p53 small molecule agonists, cell-based qHTS assay with rat liver microsomes (AID 1963578)
In short: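 Compound in DMSO added to p53RE-bla cells 5 h post-plating; rat microsomes/NADPH 0.5 mg/mL final; 16 h, 37 C; LiveBLAzer 2 h RT.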

[7] = p53 small molecule agonists, cell-based qHTS assay with human liver microsomes: qHTS cell viability counter screen (AID 1963579); further: nearly all actives have a fitted effect of over 45% in size; further: potency means the concentration at half of the fitted maximal effect
In short: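 HLM-supplemented (0.5 mg/mL final) and NADPH-supplemented (0.5 mg/mL final) p53RE-bla cultures, 4,000 cells per well, were dosed with compounds in DMSO for 16 h at 37 C; luminescent ATP detection (CellTiter-Glo, 30 min, room temperature) quantified surviving cells.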

[8] = p53 small molecule agonists, cell-based qHTS assay with rat liver microsomes: qHTS cell viability counter screen (AID 1963580); further: nearly all actives have a fitted effect of over 45% in size; further: potency means the concentration at half of the fitted maximal effect
In short: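 Counter screen for cytotoxicity under metabolic activation: rat liver microsomes and NADPH, 0.5 mg/mL final each, added with compounds to p53RE-bla HCT-116 cells; 16 h at 37 C, then ATP luminescence read.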

[9] = p53 small molecule agonists, cell-based qHTS assay (AID 1963582; active means well fitted activation curve with a large enough effect in the signal ratio in the repeat runs, not every such curve was filed as active; the % refers to the signal ratio; further: potency means the concentration at half of the fitted maximal effect)
In short: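 After plating, p53RE-bla cells sat 5 h in the incubator; compounds or DMSO vehicle were pinned in; a 16 h incubation at 37 C followed; FRET substrate was added and, 2 h later at RT, fluorescence was measured.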

[10] = biological target: 5-hydroxytryptamine receptor 2A (Homo sapiens) (UniProt P28223); test: 5-hydroxytryptamine receptor 2A (HTR2A) small molecule antagonists, cell-based qHTS assay (AID 1963586); further: nearly all actives have a fitted effect of over 45% in size; further: potency means the concentration at half of the fitted maximal effect
Sequence of 5-hydroxytryptamine receptor 2A (Homo sapiens) (P28223 whole entry, looked up): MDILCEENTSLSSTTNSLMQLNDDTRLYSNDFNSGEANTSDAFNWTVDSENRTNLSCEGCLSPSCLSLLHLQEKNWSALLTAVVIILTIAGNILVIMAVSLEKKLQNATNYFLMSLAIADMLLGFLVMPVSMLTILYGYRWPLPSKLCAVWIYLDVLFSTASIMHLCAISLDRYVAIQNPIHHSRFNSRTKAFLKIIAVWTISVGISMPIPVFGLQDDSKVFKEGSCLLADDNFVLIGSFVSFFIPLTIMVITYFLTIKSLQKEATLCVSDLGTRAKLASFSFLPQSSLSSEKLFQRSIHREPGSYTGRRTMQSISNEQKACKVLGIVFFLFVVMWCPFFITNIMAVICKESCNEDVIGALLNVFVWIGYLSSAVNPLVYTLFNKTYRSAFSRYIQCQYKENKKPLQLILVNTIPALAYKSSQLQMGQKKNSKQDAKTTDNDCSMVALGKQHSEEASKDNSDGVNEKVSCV
In short: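 CHO cells stably expressing human HTR2A were plated for 18 h at 37 C, then loaded with calcium dye for 1 h. Compounds were preincubated 5 min at room temperature before DOI (4 nM solution) was added. Kinetic fluorescence was read for 3 min.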

[11] = biological target: Muscarinic acetylcholine receptor M1 (Homo sapiens) (UniProt P11229); test: Cholinergic receptor muscarinic 1 (CHRM1) small molecule antagonists, cell-based qHTS assay (AID 1963588); further: nearly all actives have a fitted effect of over 40% in size; further: potency means the concentration at half of the fitted maximal effect
Sequence of Muscarinic acetylcholine receptor M1 (Homo sapiens) (P11229 whole entry, looked up): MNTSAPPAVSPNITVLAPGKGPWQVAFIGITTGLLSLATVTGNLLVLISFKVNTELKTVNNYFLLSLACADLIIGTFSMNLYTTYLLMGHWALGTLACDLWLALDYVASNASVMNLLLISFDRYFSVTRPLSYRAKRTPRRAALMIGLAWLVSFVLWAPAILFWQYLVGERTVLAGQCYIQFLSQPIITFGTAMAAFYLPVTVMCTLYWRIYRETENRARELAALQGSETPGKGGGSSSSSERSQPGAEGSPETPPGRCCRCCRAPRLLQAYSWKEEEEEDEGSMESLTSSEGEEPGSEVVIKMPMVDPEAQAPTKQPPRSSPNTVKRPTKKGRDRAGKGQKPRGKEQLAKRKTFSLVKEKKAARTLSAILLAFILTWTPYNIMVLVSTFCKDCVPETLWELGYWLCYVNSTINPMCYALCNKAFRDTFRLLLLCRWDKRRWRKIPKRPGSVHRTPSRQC
In short: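 Compounds were tested at 15 concentrations in three independent runs. Dye-loaded CHRM1-CHO cells were exposed 5 min at room temperature before stimulation by acetylcholine added at 50nM. Intracellular calcium was read kinetically on FDSS for 3 min.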

[12] = biological target: Muscarinic acetylcholine receptor M1 (Homo sapiens) (UniProt P11229); test: Cholinergic receptor muscarinic 1 (CHRM1) small molecule agonists, cell-based qHTS assay (AID 1963589); further: nearly all actives have a fitted effect of over 35% in size
In short: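 Fluorescent calcium dye reports M1 activation in stably transfected CHO cells. Compounds, 15 concentrations, added after 1 h dye loading at 37 C; kinetic reading at 1 sec intervals.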

[13] = biological target: Beta-2 adrenergic receptor (Homo sapiens) (UniProt P07550); test: Adrenergic beta2 receptor (ADRB2) small molecule antagonists, cell-based qHTS assay (AID 1963592); further: nearly all actives have a fitted effect of over 50% in size; further: potency means the concentration at half of the fitted maximal effect
Sequence of Beta-2 adrenergic receptor (Homo sapiens) (P07550 whole entry, looked up): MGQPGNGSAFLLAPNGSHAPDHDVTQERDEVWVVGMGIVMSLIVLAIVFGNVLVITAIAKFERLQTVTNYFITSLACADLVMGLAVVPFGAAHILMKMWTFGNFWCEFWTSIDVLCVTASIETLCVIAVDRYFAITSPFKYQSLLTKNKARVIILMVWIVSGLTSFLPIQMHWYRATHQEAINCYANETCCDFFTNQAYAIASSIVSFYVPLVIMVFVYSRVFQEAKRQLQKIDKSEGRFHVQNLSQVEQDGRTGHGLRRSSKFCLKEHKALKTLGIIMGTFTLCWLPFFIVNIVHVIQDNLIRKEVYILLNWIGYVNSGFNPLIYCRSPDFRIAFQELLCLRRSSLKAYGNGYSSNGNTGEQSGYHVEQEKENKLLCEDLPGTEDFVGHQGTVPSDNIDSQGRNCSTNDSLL
In short: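 Assay format: CHO-ADRB2 cells, 18-20hr seeding at 37C/5% CO2, then compound plus 1nM isoproterenol agonist mix for 0.5hr RT. Homogeneous time-resolved fluorescence cAMP detection after 1hr, expressed as 665/615 nm ratio.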

[14] = biological target: Beta-2 adrenergic receptor (Homo sapiens) (UniProt P07550); test: Adrenergic beta2 receptor (ADRB2) small molecule agonists, cell-based qHTS assay (AID 1963593);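 further: CHO cells stably overexpressing human ADRB2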
In short: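 CHO cells stably over-expressing ADRB2 were plated overnight at 37C, then dosed with compounds plus a stimulation mix containing 100uM IBMX and 25uM Ro-20-1724 for 0.5hr at room temperature. cAMP was measured by HTRF competition, 1hr.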

[15] = biological target: D(2) dopamine receptor (Homo sapiens) (UniProt P14416); test: Dopamine D2 receptor (DRD2) small molecule agonists, cell-based qHTS assay (AID 1963594); further: nearly all actives have a fitted effect of over 35% in size
Sequence of D(2) dopamine receptor (Homo sapiens) (P14416 whole entry, looked up): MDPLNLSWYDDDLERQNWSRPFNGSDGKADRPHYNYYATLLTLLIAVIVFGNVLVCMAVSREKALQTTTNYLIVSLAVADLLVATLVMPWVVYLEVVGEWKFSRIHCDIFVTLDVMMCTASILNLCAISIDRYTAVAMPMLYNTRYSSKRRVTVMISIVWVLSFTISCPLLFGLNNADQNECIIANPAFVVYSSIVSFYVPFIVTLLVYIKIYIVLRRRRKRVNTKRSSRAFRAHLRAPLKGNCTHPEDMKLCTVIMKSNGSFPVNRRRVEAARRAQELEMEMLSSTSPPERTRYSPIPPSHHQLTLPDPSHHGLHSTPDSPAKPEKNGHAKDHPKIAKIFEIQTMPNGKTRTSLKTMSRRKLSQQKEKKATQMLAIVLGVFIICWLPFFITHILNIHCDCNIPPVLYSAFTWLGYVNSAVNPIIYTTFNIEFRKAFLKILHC
In short: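 HEK293 cells stably expressing DRD2 were cultured 24 h at 37 C, then given Ro20-1724 (0.1 mM final) and compounds for 10 min at room temperature. NKH477 (200nM) was then added for 30 min. cAMP was read by HTRF.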

[16] = biological target: D(2) dopamine receptor (Homo sapiens) (UniProt P14416); test: Dopamine D2 receptor (DRD2) small molecule antagonists, cell-based qHTS assay (AID 1963595; active means well fitted inhibition curve with a large enough effect in the signal ratio in the repeat runs, with a control signal flat; the % refers to the signal ratio; further: potency means the concentration at half of the fitted maximal effect)
In short: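 DRD2-HEK293; 0.1 mM Ro20-1724; cpd 10 min RT; NKH477 200 nM + quinpirole 12 nM, 30 min RT; HTRF cAMP (cAMP-d2/anti-cAMP cryptate), 665/620 nm ratio after 1 h.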

[17] = p53 small molecule agonists, cell-based qHTS assay: qHTS cell viability counter screen (AID 1963581); further: nearly all actives have a fitted effect of over 45% in size
In short: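 Luminescence from CellTiter-Glo, reflecting ATP content, serves as the cytotoxicity measure; it is taken after the 2 h reporter substrate step in HCT-116 p53RE-bla cells dosed for 16 h at 37 C.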

[18] = biological target: 5-hydroxytryptamine receptor 2A (Homo sapiens) (UniProt P28223); test: 5-hydroxytryptamine receptor 2A (HTR2A) small molecule agonists, cell-based qHTS assay (AID 1963587); further: nearly all actives have a fitted effect of over 30% in size
In short: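 HTR2A-CHO cells, plated 18 h at 37 C/5% CO2, dye-loaded 1 h at 37 C; compounds in DMSO added by pin tool (agonist mode). Intracellular calcium flux read as kinetic fluorescence on FDSS over 2 min at 1 s intervals.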

[19] = cAMP Responsive Elements (CRE) small molecule antagonists, cell-based qHTS assay (AID 1963591; active means well fitted inhibition curve with a large enough effect in the signal ratio in the repeat runs, not every such curve was filed as active; the % refers to the signal ratio; further: potency means the concentration at half of the fitted maximal effect)
In short: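 Stimulation used NKH477 at a final 0.25 uM for 3 h in compound-treated CRE-bla HEK293T cells, seeded 18 h beforehand. Reporter activity was measured with LiveBLAzer B/G FRET substrate after 2 h at room temperature.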

[20] = cAMP Responsive Elements (CRE) small molecule agonists, cell-based qHTS assay (AID 1963590)
In short: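 Compound exposure lasted 3 h at 37 C/5% CO2 in CRE-bla HEK 293T cells grown in assay medium with 10% dialyzed FBS and 25 mM HEPES. Reporter signal came from LiveBLAzer B/G FRET substrate, 2 h, room temperature.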

Measured: Potency

CCCCCCCC/C=C\CCCCCCCC(=O)N(C)CC(=O)O
active: [1] 54.5 µM
not listed: [17] | [18] | [19] | [20]
inactive: all other assays above

CO[C@H]1C=CO[C@@]2(C)Oc3c(C)c(O)c4c(O)c(c5c(c4c3C2=O)=NC2(CCN(CC(C)C)CC2)N=5)NC(=O)/C(C)=C\C=C/[C@H](C)[C@H](O)[C@@H](C)[C@@H](O)[C@@H](C)[C@H](OC(C)=O)[C@@H]1C
inactive: [1] | [2] | [3] | [4] | [5] | [6] | [7] | [8] | [17] | [13]

Oc1c(Cl)cc(Cl)c2cccnc12
active: [1] 0.188 µM
not listed: [9] | [14] | [19] | [20]
inactive: all other assays above

COc1ccccc1OCCNCC(O)COc1cccc2[nH]c3ccccc3c12 (stereo unspecified)
inactive: [1] | [2] | [3] | [4] | [5] | [6] | [7] | [8] | [9] | [19]

COC(=O)CC(C)CCC=C(C)C (stereo unspecified)
active: [1] 68.6 µM | [7] 45.8 µM
not listed: [8] | [20]
inactive: all other assays above

COc1ccc(C(=O)c2ccc(C)cc2)c(O)c1
active: [1] 31 µM
not listed: [9] | [18] | [20]
inactive: all other assays above

Cc1cccc(C)c1NC(=O)CN1CCN(CCCC(c2ccc(F)cc2)c2ccc(F)cc2)CC1
active: [10] 8.18 µM
not listed: [12] | [16] | [17] | [19]
inactive: all other assays above

c1cc(CN2CCCCC2)cc(OCCCNc2nc3ccccc3s2)c1
active: [11] 5.79 µM
not listed: [9] | [10] | [13] | [14] | [16] | [19]
inactive: all other assays above

Cc1ccc(N=Nc2c(O)c(C(=O)O)cc3ccccc23)c(S(=O)(=O)O)c1
not listed: [9] | [17] | [20]
inactive: all other assays above

c1ccc(-c2ccc(C(c3ccccc3)n3ccnc3)cc2)cc1 (stereo unspecified)
active: [1] 29.8 µM
not listed: [9] | [10] | [11] | [19]
inactive: all other assays above

C=CC(=O)OCCCCCCOC(=O)C=C
active: [1] 27.6 µM and 24.3 µM
not listed: [9] | [13] | [14] | [20]
inactive: all other assays above

COc1cc([N+](=O)[O-])ccc1N
not listed: [8]
inactive: all other assays above

C=CC[N+]1([C@H]2C[C@H]3[C@@H]4CC[C@H]5C[C@H](OC(C)=O)[C@@H](N6CCCCC6)C[C@]5(C)[C@H]4CC[C@]3(C)[C@H]2OC(=O)CC)CCCCC1
not listed: [10] | [17]
inactive: all other assays above

Nc1ccc(N)c2c1C(=O)c1ccccc1C2=O
not listed: [9] | [10] | [13] | [14] | [15] | [16] | [18] | [19]
inactive: all other assays above

C=Cc1ccc(O)c(OC)c1
active: [1] 48.6 µM
not listed: [8] | [14] | [19]
inactive: all other assays above

Cc1cc(O)c2c(c1)C(=O)c1cc(O)cc(O)c1C2=O
active: [1] 33.6 µM
not listed: [9] | [10] | [16] | [19] | [20]
inactive: all other assays above

Nc1ccc(N=Nc2ccc(N)cc2)cc1
not listed: [14] | [15] | [17]
inactive: all other assays above

O=C(Nc1ccc(S(=O)(=O)N2CCOCC2)cc1)c1cc(Cl)ccc1NS(=O)(=O)c1ccc(Cl)s1
not listed: [9] | [10] | [14] | [18]
inactive: all other assays above

OCCN1CCN(CCCN2c3ccccc3Sc3ccc(C(F)(F)F)cc32)CC1
not listed: [9] | [10] | [11] | [12] | [13] | [14] | [16] | [18]
inactive: all other assays above

CC[N+](CC)(CC)CCOc1ccc(/C=C/c2ccccc2)cc1
active: [10] 18.3 µM
not listed: [11] | [14] | [15] | [16] | [17]
inactive: all other assays above

CCCCCCCCCCCCCCCCC(C(=O)O)C(O)(CC(=O)O)C(=O)O (stereo unspecified)
not listed: [10] | [17] | [18]
inactive: all other assays above

CCCCCCCCNC(C)C(O)c1ccc(SC(C)C)cc1 (stereo unspecified)
active: [2] 16.9 µM | [8] 19.9 µM | [19] 23.7 µM
inactive: [1] | [3] | [4] | [5] | [6] | [7] | [15] | [16]

COc1cc2ncnc(Nc3ccc(F)c(Cl)c3)c2cc1OCCCN1CCOCC1
active: [16] 29.8 µM
not listed: [9] | [17] | [19] | [20]
inactive: all other assays above

CCCCCCCCCCCCCCCCCC[N+](C)(C)Cc1ccccc1
active: [7] 46.2 µM | [8] 46.2 µM | [11] 0.19 µM | [13] 61.7 µM
inactive: [1] | [2] | [3] | [4] | [5] | [6] | [10] | [12] | [15]

O=C1Cc2cc(CCN3CCN(c4nsc5ccccc45)CC3)c(Cl)cc2N1
active: [11] 5.16 µM
not listed: [9] | [10] | [14] | [16] | [17] | [19]
inactive: all other assays above

COc1ccc(N=Nc2cc(C)c(N=Nc3ccc(S(=O)(=O)O)cc3)cc2OC)cc1
not listed: [8] | [13] | [14] | [19]
inactive: all other assays above

NC(=O)c1ccccc1C(N)=O
active: [1] 68.9 µM | [9] 45.9 µM
not listed: [14] | [17] | [19]
inactive: all other assays above
